Screening data from PubChem BioAssay.
A selection: hits, their analogues and other compounds. The true share with any hit is near 6.5%.
VACV mCherry inh = inhibitors of vaccinia virus infection (mCherry reporter signal); AID 720579; hit rate 0.63% among 310,000; Vaccinia virus mCherry reporter infection, fluorescence; Potency, µM (series often up to 36.5 µM), without a hit: at the top dose activity change, negative = inhibition, usual class: inhibitors; calls by dose curve; tested in A549 cells; note: potency is the fitted concentration of half-maximal effect; nearly all actives have a fitted effect of over 35% in size
MARV entry inh = inhibitors of Marburg virus binding or cell entry; Marburg virus pseudotyped entry inhibition, cell reporter; AID 540276; Potency, µM (highest dose often 37.8 µM), for the others: at the top dose activity change, negative = inhibition, actives largely listed as inhibitors; hit rate 1.8% among 300,000; calls by dose curve; tested in HEK293 cells; note: potency is the fitted concentration of half-maximal effect
Vaccinia Venus = vaccinia inhibition (Venus reporter); Vaccinia virus Venus reporter expression, fluorescence; Potency, µM (doses to about 36.5 µM), for the others: at the top dose activity change, negative = inhibition, most hits filed as inhibitors; hit rate 0.46% among 330,000; calls by dose curve; tested in A549 cells; note: potency is the fitted concentration of half-maximal effect; nearly all actives have a fitted effect of over 30% in size
HCMV inh = inhibitors of human cytomegalovirus. activity change, negative = inhibition, % at 57.5 µM. HFF cells, HCMV-luciferase reporter, 72 h; hits give low values. hit rate 4.5% among 410,000; in the data active = activity change below about -60%; inconclusive = no clear call, values can overlap the other calls; inactive = above about -39%
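Steps: HFFs plated, 16 h 37C; compounds added; HCMV-luciferase added to MOI 1 PFU/cell; 72 h 37C; OneGlo reagent, 5 min room temperature; luminescence read, normalized to controls.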
LASV entry inh = inhibitors of Lassa virus binding or cell entry. AID 540256. hit rate 1.2% among 300,000. Lassa virus pseudotype entry inhibition, cell reporter. Potency, µM (top dose mostly 37.9 µM), without a hit: at the highest dose activity change, negative = inhibition, hits mostly inhibitors; calls by dose curve; tested in HEK293 cells; note: potency is the fitted concentration of half-maximal effect; nearly all actives have a fitted effect of over 50% in size
FMDV antiviral = foot and mouth disease virus antiviral activity; FMDV antiviral cell-based qHTS; Potency, µM (series often up to 57.9 µM), inactives show at the top dose activity change, negative = inhibition, usual class: inhibitors; hit rate 1.2% among 410,000; AID 1159524; calls by dose curve; tested in HEK293T cells; note: read-out not given here; potency is the fitted concentration of half-maximal effect; nearly all actives have a fitted effect of over 45% in size
* hit, by the source's call; i = inactive; ? = inconclusive; nt = no result shown; ! = repeats disagree; [ ] = another dose, or the depositor's remark. % is set by controls: 0 for no effect and ±100 for the full control effect.

SMILES	VACV mCherry inh	MARV entry inh	Vaccinia Venus	HCMV inh	LASV entry inh	FMDV antiviral
Cc1ccc2occ(/C=N/NC(=O)c3ccccc3O)c(=O)c2c1	nt	nt	nt	-83*	nt	10%
COc1ccc(CNC(=O)c2cccc3c(-c4cccc(C(N)=O)c4)coc23)cc1OC	-4%	nt	-30%	-94*	nt	7.9µM*
CN1CCN(C(CNC(=O)c2cccc(F)c2)c2ccc3c(c2)OCO3)CC1 (centres undefined)	-7%	nt	-5%	11	24%[46.1 µM]	-11%
Cc1nc([N+](=O)[O-])c(Br)n1CC(=O)c1ccc(Cl)cc1	nt	?	?	70	?	-32%
CCOc1ccc(S(=O)(=O)NCCC(=O)NCc2ccccn2)cc1	-10%	4%	-11%	-5	2%	18%
CCCCn1ccnc1C(=O)c1cc(S(=O)(=O)N2CCOCC2)ccc1C	nt	?	nt	-66*	-21%	-12%
COc1ccc(NC(=O)CSc2nc(-c3cccs3)cc(C(F)(F)F)n2)cc1OC	?	nt	?	-69*	?	?
O=C(c1ccc(Cl)cc1)C(CN1CCCCC1)c1ccccc1 (centres undefined)	?	?	11µM*	-101*	?	14µM*
CC(C)C[C@H]1CNC(=S)N1CC1CCCN1C[C@H](Cc1ccc(O)cc1)N1C[C@H](Cc2ccccc2)N(CC2CCCCC2)C1=S (some centres undefined)	?	nt	-24%	-62*	nt	-9%
COc1ccc(N)c2c1C(=O)c1ccccc1C2=O	77%	0%	95%	27	?	-6%
CCCC[C@@H](CNC)NC[C@H](Cc1ccc(O)cc1)NCCc1ccc(OCC)cc1	?	nt	13µM*	-85*	nt	-2%
Cc1ncc(CN2CCC(C(=O)Nc3ccc(-n4cccn4)cc3)CC2)s1	i	5%	-12%	8	-4%	-13%
O=C(COC(=O)c1ccccc1C(=O)c1ccccc1)Nc1ccc(SC(F)F)cc1	-9%	?	-29%	-13	16µM*	?
CCOC(=O)c1c(C)oc2ncnc(N3CCN(c4ccc(C)cc4C)CC3)c12	4%	-13%[46.1 µM]	3%	4	4%[46.1 µM]	?
CCCCNC(=O)C(C)(C)n1cc(NC(=O)Cc2ccc(F)cc2)cn1	nt	nt	nt	2	nt	nt
O=C(CSc1nccn1-c1cccc(Cl)c1)Nc1cccc2ccccc12	i	nt	-2%	-63*	-19%[46.1 µM]	-14%
Nc1ncnc2c1nc(Cl)n2[C@@H]1O[C@H](CO)[C@@H](O)[C@@H]1O	?	nt	13µM*	nt	nt	nt
C/C(=N\NC(=O)C(c1ccccc1)c1ccccc1)c1ccccn1	?	?	?	-99*	?	?
Cc1cc2nc(N=C(N)N)nc(C)c2cc1C	nt	nt	nt	-99*	nt	?
COc1ccc(-c2noc(CSc3nnc(Cc4ccccc4)n3-c3cccc(C)c3)n2)cc1	-18%	-4%[46.1 µM]	-5%	-23	?	?
CC(=O)c1ccccc1OCC(O)CNC1CCCC1 (centres undefined)	nt	nt	nt	0	nt	-1%
C=C1C2c3ccccc3C(CC2(C)O[Si](C)(C)C)N1C(=O)OC (centres undefined)	nt	22%[14.2 µM]	nt	nt	nt	nt
O=c1c2ccccc2c(/C=N/c2ncn[nH]2)c(O)n1Cc1ccccc1	?	?	?	-82*!	-18%[46.1 µM]	-4%
COc1ccc(NC(=O)c2ccc(-c3ccccc3)cc2)cc1NS(=O)(=O)c1ccc(F)cc1	-30%	?	?	-95*	?	?
CCn1nc(C)c(CN2CCCC(CO)(Cc3cccc(Cl)c3)C2)c1C (centres undefined)	nt	nt	nt	-18	nt	?
SMILES	VACV mCherry inh	MARV entry inh	Vaccinia Venus	HCMV inh	LASV entry inh	FMDV antiviral
O=C(CN(CC(=O)NCc1ccccc1)CC(=O)NCc1ccccc1)NCc1ccccc1	nt	nt	nt	-3	nt	nt
C/C(=N/NC(=O)c1ccc(Cl)s1)c1ccc(NC(=O)COc2ccc(Cl)cc2)cc1	i	?	-13%	-77*	0%	-16%
OCC1OC(n2cnc3c(=S)nc[nH]c32)CC1O (centres undefined)	i	-16%	-12%	31	-3%[46.1 µM]	-9%
O=C(O)CCC1C(=O)NC(=O)CC1c1ccccc1 (centres undefined)	nt	nt	nt	-15	nt	nt
COc1ccc(CC(=O)Nc2cccc(-c3csc(C)n3)c2)cc1	nt	?	-23%	-14	?	?
Cc1cc(C=C2C(=O)c3ccccc3C2=O)c(C)n1-c1ccccc1	nt	6.5µM*	nt	-23	?	1.1µM*
COc1cc(Br)c(/C=C/c2ccc3cccc(O)c3n2)cc1OC	nt	nt	nt	-87*	nt	14%
COc1ccccc1N(CC(=O)N/N=C/c1c(O)ccc2ccccc12)S(C)(=O)=O	11µM*	?	?	-17	9.2µM*	-30%
CCCOc1ccc(C2c3c(-c4ccccc4O)n[nH]c3C(=O)N2CCc2ccccc2)cc1OCC (centres undefined)	?	?	?	-90*	?	-22%
COc1cc(NCCC(=O)c2cccs2)c(OC)cc1Cl	-10%	?	-16%	28	?	-5%
COC(=O)c1ccccc1NC(=O)CSc1nc2ccsc2c(=O)n1Cc1ccc(C(=O)O)cc1	i	nt	-3%	-17	nt	-29%
CCCCn1nnnc1C1(C)CCC(=O)N1CCc1c[nH]c2ccccc12 (centres undefined)	-9%	nt	-5%	-4	nt	-17%
C=CCn1c(SCc2nc3ccccc3c(=O)[nH]2)nc2ccccc2c1=O	nt	-18%	-9%	-61*	-23%	0%
COC(=O)C1=C(C)N(Cc2ccc(C(F)(F)F)cc2)C(=NCc2ccccc2)NC1c1cccc(Cl)c1 (centres undefined)	nt	nt	nt	-100*	nt	nt
CC(=O)N1CCN(c2ccc(NCc3ccc(Br)o3)cc2)CC1	nt	nt	nt	-62*	nt	-22%
N/C(Cc1ccc(Cl)cc1)=N\OC(=O)CCc1ccccc1	i	nt	-19%	18	nt	-20%
OCCNCc1ccc(OCc2ccc(Cl)cc2Cl)cc1	-22%	?	-12%	?	-13%	12%
Cc1cnc(C)c(-c2cc(F)cc3c2OC(CNC(=O)Cc2c(C)noc2C)C3)n1 (centres undefined)	i	nt	-14%	nt	nt	-2%
COc1ccc(CNc2cc(-c3ccoc3)ncn2)c(OC)c1	nt	nt	nt	nt	nt	15%
CC(=O)Nc1nc2cc3c(cc2s1)OCO3	-20%	nt	3%	-5	nt	47%
CC1(C)CC(=O)C=C(Nc2ccc3c(c2)CCC3)C1	nt	nt	nt	nt	nt	-14%
CC1(C)CC(=O)C(C(C2=C(O)CC(C)(C)CC2=O)c2ccc(Br)s2)C(=O)C1 (centres undefined)	-8%	?	-11%	-7	13µM*	5.6µM*
